Results: PubChem BioAssay (Tox21)
Values joined by “and” are separate entries in the source; they are usually repeats but may differ in a detail not shown here. Equal values may be shown once. Records with an inconclusive call do not appear. A call without a number means that no potency is given here. A number with no mark means an inactive call. Active and inactive are the calls of the source. Calls follow the shape of the dose curve; as a rule, active = well fitted activation curve with a large enough effect; inconclusive = small, poorly fitted or top-dose-only effect; inactive = flat fitted curve, though single readings scatter.

Assay: qHTS assay to identify small molecule phospholipidosis (PLD) inducers (AID 1259344)
Conditions: HepG2 phospholipidosis, LipidTOX Red imaging, 24 h; series mostly up to 38.3 µM
In short: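 HepG2 cells grown on collagen I take up LipidTOX Red while exposed to compound for 24 h; after fixation they are imaged at 20x and pit metrics are extracted.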
For `C=C1C(=C/C=C2\CCC[C@]3(C)[C@@H]([C@H](C)CCCC(C)C)CC[C@@H]23)C[C@@H](O)C[C@@H]1O`, the Potency was “inactive”.
In the case of `C[C@@H]1O[C@@H]1P(=O)(O)O`, the Potency is reported as “inactive”.
With `C=CC[N@@+]12CC[C@@]34c5ccccc5N5/C=C6/[C@H]7C[C@H]8[C@@]9(CC[N@@+]8(CC=C)C/C7=C/CO)c7ccccc7N(/C=C(/[C@@H](C[C@@H]31)/C(=C\CO)C2)[C@H]54)[C@@H]69` the Potency was “inactive”.
With `CC(C)c1ncc([N+](=O)[O-])n1C` the Potency was “inactive”.
In the case of `C[N+]1(CCCCC[N+]2(C)CCCC2)CCCC1`, the Potency is reported as “inactive”.
In the case of `O=C1c2ccccc2CN2C(=O)c3ccccc3CN12`, the Potency is reported as “inactive”.
In the case of `CC(C)(C)c1ccc2c(S(=O)(=O)O)c(C(C)(C)C)ccc2c1`, the Potency is reported as “inactive”.
With `CO/N=C(\C(=O)N[C@@H]1C(=O)N2C(C(=O)[O-])=C(C[n+]3cccc4c3CCC4)CS[C@H]12)c1csc(N)n1` the Potency was “inactive”.
In the case of `O=C1CCC(c2ccc(-n3ccnc3)cc2)=NN1`, the Potency is reported as “inactive”.
For `CC(=NCc1ccccc1)c1ccccc1O`, the Potency was “inactive”.
With `O=S(=O)(O)O` the Potency was “inactive”.
With `CC[N+](CC)(CC)CCC(O)(c1ccccc1)C1CCCCC1` (configuration not stated) the Potency was “inactive”.
In the case of `Nc1c(CC(=O)O)cccc1C(=O)c1ccccc1`, the PLD induction is reported as -2.85% [at 7.66 µM] and -2.33% [at 7.66 µM].
For `Cc1c(O)c(=O)ccn1C`, the Potency was “inactive”.
For `CO/N=C(\C(=O)N[C@@H]1C(=O)N2C(C(=O)O)=C(CSc3cnns3)CS[C@H]12)c1csc(N)n1`, the Potency was “inactive”.
For `N=C(N)n1cccn1`, the Potency was “inactive”.
With `CCC(NC(C)C)C(O)c1ccc(O)c(O)c1` (configuration not stated) the Potency was “inactive”.
